Experimental data taken from PubChem BioAssay.
The source made the active and inactive calls.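 The calls were made as follows, unless noted: active = GFP response above 150% of the DMSO level; inconclusive = fewer than 70 events counted for a yeast strain; inactive = the rest.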

Columns and labels:
[1] = hit retest on RPL19A-GFP reporter strain – cell-based, S. cerevisiae, flow cytometry, cherry picks, mother/daughter gates, confirmation (AID 2270;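 active = GFP response below 50% of the DMSO control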); conditions: 3 h, at 10 µM, stronger effect = lower value, 100 = same GFP as DMSO wells
[2] = yeast TOR pathway reporter LAP4-GFP change – cell-based, cherry picks, flow cytometry, mother/daughter gates, confirmation (AID 2271;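 active = GFP response above 150% of the DMSO control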;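 also: ratio of sample to DMSO plate mean so 100% equals DMSO level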); conditions: S. cerevisiae LAP4-GFP strain, 3 h, at 10 µM, stronger effect = higher value, 100 means same as DMSO control
[3] = TOR pathway reporter MEP2-GFP, retest of hits – S. cerevisiae, flow cytometry GFP, cherry picks, confirmation (AID 2272;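 active = GFP response above 150% of the DMSO control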;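 also: ratio of well signal to plate DMSO mean so 100% equals DMSO level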); conditions: S. cerevisiae MEP2-GFP strain, 3 h, at 10 µM, stronger effect = higher value
[4] = yeast AGP1-GFP fluorescence change, single-dose – cell-based, flow cytometry, S. cerevisiae, cherry picks, confirmation (AID 2273);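 also: median GFP channel fluorescence over the whole cell population gate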; conditions: S. cerevisiae AGP1-GFP strain, 3 h, at 10 µM
[5] = TOR pathway CIT2 reporter hit retest – S. cerevisiae, GFP fusion, cherry picks, mother/daughter gates, confirmation (AID 2274); conditions: S. cerevisiae CIT2-GFP strain, flow cytometry, 3 h, at 10 µM, stronger effect = higher value
[6] = reduced mouse 2C T cell binding to pMHC/ICAM-1 vesicles – MLPCN validation set, flow cytometry, LFA-1/ICAM-1 modulator project, pilot screen (AID 2523;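 active = response below a set limit, under 55% cells CD8-positive and vesicle-bound, and CD8 cells' 90th-percentile brightness under 279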;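 as to vesicle binding response: mean PE anti-B7-1 fluorescence of CD8+ cells relative to row control; 100% = QL9-loaded vesicles with DMSO vehicle in the same plate row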); conditions: 2C mouse CD8+ T cells, at 7 µM, stronger effect = lower value; double positive events: measured here: CD8+/vesicle+ event percentage
[7] = biological target: Integrin beta-1 (Homo sapiens) + Integrin alpha-4 (Homo sapiens) (UniProt P13612+P05556); assay: alpha4beta1 integrin LIBS antibody binding reduction – U937 cells, HUTS-21 mAb, flow cytometry, validation set, VLA-4 allosteric modulator project, pilot screen (AID 2674;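 active = inhibition above 50%, about 3 SD of the validation set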;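 also: antibody binding induced by the VLA-4 ligand LDV present at three times its Kd; 0% = LDV ligand with antibody and no compound and 100% = antibody without LDV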); conditions: HUTS-21 LIBS mAb binding, at 6.7 µM, stronger effect = higher value, binding induced by LDV ligand
[8] = calorie-restriction mimetic ROS inhibitors, yeast – validation compound set, pilot screen (AID 2706;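 active = superoxide response below 65% of plate, a cut near 3 SD across the whole screen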;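 also: yeast exposed to compound for one week at 30 degrees C before staining; 100% = mean of all compound wells on the same plate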); conditions: S. cerevisiae aging, superoxide DHE fluorescence; at 10 µM, stronger effect = lower value
[9] = biological target: Beta-adrenergic receptor kinase 1 (Homo sapiens) (UniProt P25098); assay: GRK2 binders displacing RNA aptamer, biochemical, validation, human GRK2, bead flow cytometry (AID 488806;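 active = aptamer binding inhibition above 30%, about 3 SD of noise from non-fluorescent compounds; inactive = inhibition at or below 30%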); conditions: bead-bound GRK2, FAM-aptamer displacement, at 10 µM, stronger effect = higher value
[10] = biological target: Beta-2 adrenergic receptor (Homo sapiens) (UniProt P07550); assay: agonist-induced loss of surface beta2AR – cell-based, FAP fluorogen, flow cytometry, validation set, pilot screen (AID 504459;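 active = percent response above 42, roughly 3 SD of non-fluorescent test compounds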;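 also: agonist-driven loss of surface beta2AR via internalization measured by FAP dye flow cytometry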); conditions: Am2.2-beta2AR cells, at 10 µM, stronger effect = higher value
[11] = biological target: AP-2 complex subunit beta (Homo sapiens) (UniProt P63010); assay: beta-arrestin/AP2 interaction blockers – biochemical, validation set, GST-AP2 beads, flow cytometry, pilot screen (AID 504541;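 active = inhibition above 54%, about 3 SD of non-fluorescent compounds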;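 also: AP2 carries R879A mutation and is captured from E. coli lysate; bead-bound FITC arrestin peptide fluorescence measuring arrestin peptide binding to AP2; 0% = DMSO wells and 100% = excess unlabeled arrestin peptide control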); conditions: FITC arrestin peptide, at 10 µM, stronger effect = higher value, AP2 beta2 appendage fragment, R879A mutant
[12] = cytosolic pH regulators acting via V-ATPase – S. cerevisiae, pHLuorin, HTS validation (AID 504600; in the data active = response above about 15%;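 also: plate controls were DMSO for no effect and reference compound for full effect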); conditions: V-ATPase proton transport, at 10 µM, stronger effect = higher value
[13] = system: anti-desmoglein-3 scFv antibody binding to human DSG3; assay: blockers of pathogenic pemphigus antibody–desmoglein-3 binding – biochemical, validation compound set, bead-based, flow cytometry, pilot screen (AID 588368;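 active = binding below the plate cutoff, the plate median minus 3 SD, with a reading above zero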;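 also: signal is the median channel fluorescence of bead-bound GFP antibody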); conditions: Protein G beads, DSG3-Fc, scFv-GFP binding, at 10 µM, stronger effect = lower value
[14] = Nile Red efflux blockade in pump-expressing yeast – validation compound set, multiplex, phenotypic, pilot screen (AID 588506;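 active = efflux inhibition above 0.42, the validation set average plus 4 SD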;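 also: Nile Red retained in cells so higher fluorescence means more efflux inhibition; 0 = negative control wells and 1 = enniatin B 25 µM full block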); conditions: S. cerevisiae pump-expressing triplex, Nile Red efflux flow cytometry; at 10 µM; stronger effect = higher value; the pumps come from Candida albicans
[15] = biological target: ATP-binding cassette sub-family B member 6 (Homo sapiens) (UniProt Q9NP58); assay: blockers of ABCB6-driven porphyrin uptake – K562-ABCB6 cells, flow cytometry, validation set, pilot screen (AID 588550;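 active = inhibition above the screen-wide mean plus 3 SD, about 51%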;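 also: 0% = DMSO wells and 100% = benzethonium chloride 70 µM positive control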); conditions: K562-ABCB6 porphyrin accumulation, 1 h, at 10 µM, stronger effect = higher value
[16] = AML differentiation inducers, ER-HoxA9 marrow cells – cell-based, GFP/MAC1 double positive, flow cytometry, validation set, primary screen (AID 588685;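 active = differentiation response of at least 50%, scaled between solvent and reference control, from cells with both markers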;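 also: compound exposure lasts four days before antibody staining and flow analysis; 0% = DMSO wells and 100% = 5 µM fulvestrant positive control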); conditions: stronger effect = higher value, normalized: vehicle 0, fulvestrant 100
[17] = measured here: mother cell gate
[18] = measured here: daughter cell gate response
[19] = measured here: mother cell gate response
[20] = measured here: daughter cell gate

ATP-binding cassette sub-family B member 6 (Homo sapiens), sequence (Q9NP58 whole entry, looked up): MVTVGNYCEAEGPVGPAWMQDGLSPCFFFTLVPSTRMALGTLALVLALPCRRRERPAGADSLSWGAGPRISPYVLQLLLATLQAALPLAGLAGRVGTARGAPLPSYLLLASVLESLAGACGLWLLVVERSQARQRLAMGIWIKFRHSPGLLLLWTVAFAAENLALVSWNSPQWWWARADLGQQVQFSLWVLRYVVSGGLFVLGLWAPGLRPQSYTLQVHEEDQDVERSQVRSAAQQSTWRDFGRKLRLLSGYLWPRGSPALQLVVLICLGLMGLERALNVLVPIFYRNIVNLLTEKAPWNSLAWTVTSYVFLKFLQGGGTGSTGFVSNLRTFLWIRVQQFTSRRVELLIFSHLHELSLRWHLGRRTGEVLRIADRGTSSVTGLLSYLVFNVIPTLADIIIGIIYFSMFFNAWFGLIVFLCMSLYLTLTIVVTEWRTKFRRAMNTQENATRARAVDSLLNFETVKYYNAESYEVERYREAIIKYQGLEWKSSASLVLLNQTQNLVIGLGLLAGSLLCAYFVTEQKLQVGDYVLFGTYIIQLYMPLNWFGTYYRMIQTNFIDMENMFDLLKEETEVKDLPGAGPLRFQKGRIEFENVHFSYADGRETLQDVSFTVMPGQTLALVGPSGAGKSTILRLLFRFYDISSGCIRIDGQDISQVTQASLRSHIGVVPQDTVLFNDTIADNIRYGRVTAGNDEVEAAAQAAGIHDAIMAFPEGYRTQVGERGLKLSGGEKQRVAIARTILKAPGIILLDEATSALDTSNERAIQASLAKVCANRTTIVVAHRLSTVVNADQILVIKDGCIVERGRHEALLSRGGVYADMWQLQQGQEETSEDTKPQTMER
Beta-adrenergic receptor kinase 1 (Homo sapiens), sequence (P25098 whole entry, looked up): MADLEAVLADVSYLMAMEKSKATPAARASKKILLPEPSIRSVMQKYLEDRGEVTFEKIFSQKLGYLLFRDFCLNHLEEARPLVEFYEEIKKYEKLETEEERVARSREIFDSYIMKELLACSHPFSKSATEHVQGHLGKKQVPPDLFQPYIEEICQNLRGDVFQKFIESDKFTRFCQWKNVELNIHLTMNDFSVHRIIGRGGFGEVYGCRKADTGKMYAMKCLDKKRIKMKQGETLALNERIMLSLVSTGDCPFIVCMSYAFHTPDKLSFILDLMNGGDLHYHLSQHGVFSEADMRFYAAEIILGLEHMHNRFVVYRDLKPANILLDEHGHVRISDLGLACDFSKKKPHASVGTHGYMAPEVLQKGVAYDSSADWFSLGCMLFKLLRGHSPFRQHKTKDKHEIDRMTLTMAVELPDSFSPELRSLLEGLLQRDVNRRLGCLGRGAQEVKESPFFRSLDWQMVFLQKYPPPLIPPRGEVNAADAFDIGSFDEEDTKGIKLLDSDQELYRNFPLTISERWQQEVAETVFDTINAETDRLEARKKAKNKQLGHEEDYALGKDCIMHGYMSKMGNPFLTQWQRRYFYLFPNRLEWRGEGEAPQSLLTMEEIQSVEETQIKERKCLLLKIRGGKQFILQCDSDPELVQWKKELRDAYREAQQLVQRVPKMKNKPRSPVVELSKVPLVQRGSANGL
Integrin beta-1 (Homo sapiens) + Integrin alpha-4 (Homo sapiens), sequence (P05556 whole entry, looked up): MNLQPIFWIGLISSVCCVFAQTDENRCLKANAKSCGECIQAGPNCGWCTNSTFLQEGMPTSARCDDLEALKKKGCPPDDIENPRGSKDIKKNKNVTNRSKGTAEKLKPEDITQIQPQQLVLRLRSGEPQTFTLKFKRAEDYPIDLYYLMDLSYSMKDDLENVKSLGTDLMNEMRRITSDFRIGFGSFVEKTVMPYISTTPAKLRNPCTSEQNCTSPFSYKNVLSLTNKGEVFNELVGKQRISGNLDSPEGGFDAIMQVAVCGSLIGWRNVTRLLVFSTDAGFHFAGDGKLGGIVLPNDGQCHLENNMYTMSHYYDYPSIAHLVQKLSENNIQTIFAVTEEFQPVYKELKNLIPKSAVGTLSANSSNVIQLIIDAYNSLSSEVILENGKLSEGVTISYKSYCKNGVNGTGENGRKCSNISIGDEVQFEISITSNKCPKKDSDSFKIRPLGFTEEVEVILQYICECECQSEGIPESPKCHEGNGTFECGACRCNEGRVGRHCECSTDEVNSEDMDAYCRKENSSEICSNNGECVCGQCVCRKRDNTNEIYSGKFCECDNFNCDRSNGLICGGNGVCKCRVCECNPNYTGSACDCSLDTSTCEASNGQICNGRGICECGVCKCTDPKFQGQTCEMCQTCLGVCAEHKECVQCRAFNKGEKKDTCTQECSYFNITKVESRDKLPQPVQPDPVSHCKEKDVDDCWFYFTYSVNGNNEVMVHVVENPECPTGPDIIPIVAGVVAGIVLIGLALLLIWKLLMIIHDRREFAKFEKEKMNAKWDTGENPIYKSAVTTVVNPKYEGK
Integrin beta-1 (Homo sapiens) + Integrin alpha-4 (Homo sapiens), sequence (P13612 whole entry, looked up): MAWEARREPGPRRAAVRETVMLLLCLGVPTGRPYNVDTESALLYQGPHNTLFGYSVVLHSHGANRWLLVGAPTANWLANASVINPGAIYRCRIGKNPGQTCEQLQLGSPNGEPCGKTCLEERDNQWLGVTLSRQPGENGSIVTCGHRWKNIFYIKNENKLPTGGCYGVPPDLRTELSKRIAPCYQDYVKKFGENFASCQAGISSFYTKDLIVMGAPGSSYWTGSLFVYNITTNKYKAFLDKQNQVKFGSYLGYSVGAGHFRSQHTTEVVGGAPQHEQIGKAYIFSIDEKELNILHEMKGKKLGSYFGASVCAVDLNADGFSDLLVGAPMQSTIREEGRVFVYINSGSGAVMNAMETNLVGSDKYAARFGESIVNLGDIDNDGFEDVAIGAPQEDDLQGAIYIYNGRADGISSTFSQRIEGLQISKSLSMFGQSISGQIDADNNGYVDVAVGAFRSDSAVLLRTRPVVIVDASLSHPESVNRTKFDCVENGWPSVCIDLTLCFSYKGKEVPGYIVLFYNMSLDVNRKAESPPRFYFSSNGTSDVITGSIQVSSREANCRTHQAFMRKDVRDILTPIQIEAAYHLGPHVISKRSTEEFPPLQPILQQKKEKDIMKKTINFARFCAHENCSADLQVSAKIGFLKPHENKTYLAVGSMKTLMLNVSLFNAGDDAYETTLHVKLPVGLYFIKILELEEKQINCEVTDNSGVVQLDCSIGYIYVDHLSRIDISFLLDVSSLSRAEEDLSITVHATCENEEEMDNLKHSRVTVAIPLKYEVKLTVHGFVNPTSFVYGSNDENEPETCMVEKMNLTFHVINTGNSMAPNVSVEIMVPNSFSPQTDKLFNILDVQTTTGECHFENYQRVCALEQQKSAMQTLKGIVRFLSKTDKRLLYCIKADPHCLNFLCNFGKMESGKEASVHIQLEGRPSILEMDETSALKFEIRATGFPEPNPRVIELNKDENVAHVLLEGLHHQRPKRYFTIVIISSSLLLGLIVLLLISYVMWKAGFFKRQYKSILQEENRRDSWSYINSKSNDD
Beta-2 adrenergic receptor (Homo sapiens), sequence (P07550 whole entry, looked up): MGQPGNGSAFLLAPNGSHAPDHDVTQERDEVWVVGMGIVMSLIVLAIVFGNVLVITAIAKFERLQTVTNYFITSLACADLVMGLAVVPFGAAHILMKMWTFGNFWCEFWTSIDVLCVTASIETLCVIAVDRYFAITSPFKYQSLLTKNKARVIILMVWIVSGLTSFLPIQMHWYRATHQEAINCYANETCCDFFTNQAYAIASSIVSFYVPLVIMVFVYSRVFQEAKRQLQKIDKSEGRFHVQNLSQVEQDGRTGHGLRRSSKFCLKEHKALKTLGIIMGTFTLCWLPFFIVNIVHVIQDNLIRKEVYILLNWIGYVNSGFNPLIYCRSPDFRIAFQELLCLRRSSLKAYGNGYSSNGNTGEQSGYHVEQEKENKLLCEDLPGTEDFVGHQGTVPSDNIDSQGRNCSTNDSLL
AP-2 complex subunit beta (Homo sapiens), sequence (P63010 whole entry, looked up, the tested form may be a part, one chain of several): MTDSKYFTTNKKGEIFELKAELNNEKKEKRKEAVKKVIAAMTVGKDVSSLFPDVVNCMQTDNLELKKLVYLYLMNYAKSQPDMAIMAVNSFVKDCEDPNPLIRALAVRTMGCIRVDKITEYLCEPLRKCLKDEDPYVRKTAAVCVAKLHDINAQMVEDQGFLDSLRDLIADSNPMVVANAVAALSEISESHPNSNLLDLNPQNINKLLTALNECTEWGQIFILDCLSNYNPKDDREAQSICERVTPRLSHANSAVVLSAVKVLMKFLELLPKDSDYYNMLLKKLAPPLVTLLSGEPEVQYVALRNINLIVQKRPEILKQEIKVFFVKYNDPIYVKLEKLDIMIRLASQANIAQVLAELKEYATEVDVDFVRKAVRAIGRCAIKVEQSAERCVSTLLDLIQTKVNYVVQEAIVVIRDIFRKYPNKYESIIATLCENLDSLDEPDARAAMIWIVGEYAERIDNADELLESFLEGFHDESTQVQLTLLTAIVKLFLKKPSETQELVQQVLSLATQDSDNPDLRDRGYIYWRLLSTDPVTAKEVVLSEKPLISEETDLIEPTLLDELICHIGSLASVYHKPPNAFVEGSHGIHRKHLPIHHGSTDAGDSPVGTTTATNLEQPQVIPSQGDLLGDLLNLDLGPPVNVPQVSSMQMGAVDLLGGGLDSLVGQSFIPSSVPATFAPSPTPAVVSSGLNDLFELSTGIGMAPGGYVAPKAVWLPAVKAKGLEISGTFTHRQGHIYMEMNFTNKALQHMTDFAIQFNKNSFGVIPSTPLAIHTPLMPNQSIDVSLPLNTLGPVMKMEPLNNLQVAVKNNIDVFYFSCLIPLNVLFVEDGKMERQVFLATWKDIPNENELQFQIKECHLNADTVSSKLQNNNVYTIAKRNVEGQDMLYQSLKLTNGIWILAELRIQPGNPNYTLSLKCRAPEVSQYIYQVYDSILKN

## Oc1ccc(COCc2ccccc2)c2cccnc12
[1]
  GFP response vs DMSO: 98% (inactive)
[1]; [17]
  GFP response vs DMSO: 93.8%
[2]
  GFP response relative to DMSO: 149% (inactive)
[2]; [18]
  GFP response relative to DMSO: 138%
[2]; [19]
  GFP response relative to DMSO: 152%
[3]
  GFP response vs DMSO: 114% (inactive)
[4]
  GFP response, % of DMSO: 98.6% (inactive)
[5]
  GFP response, % of DMSO: 95.8% (inactive)
[5]; [20]
  GFP response, % of DMSO: 101%
[5]; [17]
  GFP response, % of DMSO: 91.5%
[6]
  double positive events: 65.9%
  vesicle binding response: 129% (inactive)
[7]
  inhibition: -0.43% (inactive)
[8]
  superoxide response (% of plate): 75.4% (inactive)
[9]
  aptamer binding inhibition: 0% (inactive)
[10]
  response: -7.8% (inactive)
[11]
  inhibition: -1% (inactive)
[12]
  response: 2.93% (inactive)
[13]
  binding (% of control): 101% (inactive)
[14]
  efflux inhibition (fraction of control): 0.12 (inactive)
[15]
  inhibition: 1% (inactive)
[16]
  differentiation response: 40.8% (inactive)

## Cn1c(C(=O)O)cc2c(=O)n3ccccc3nc21
[1]
  GFP response vs DMSO: 101% (inactive)
[1]; [20]
  GFP response vs DMSO: 99.3%
[1]; [17]
  GFP response vs DMSO: 99%
[2]
  GFP response relative to DMSO: 97.7% (inactive)
[3]
  GFP response vs DMSO: 104% (inactive)
[4]
  GFP response, % of DMSO: 102% (inactive)
[5]
  GFP response, % of DMSO: 104% (inactive)
[5]; [20]
  GFP response, % of DMSO: 104%
[5]; [17]
  GFP response, % of DMSO: 95.6%

## O=C(c1cccc(COc2ccc(Cl)cc2Cl)c1)N1CCN(c2ccccn2)CC1
[1]
  GFP response vs DMSO: 80% (inactive)
[1]; [20]
  GFP response vs DMSO: 83.6%
[2]
  GFP response relative to DMSO: 114% (inactive)
[2]; [18]
  GFP response relative to DMSO: 107%
[2]; [19]
  GFP response relative to DMSO: 117%
[3]
  GFP response vs DMSO: 103% (inactive)
[4]
  GFP response, % of DMSO: 86.6% (inactive)
[5]
  GFP response, % of DMSO: 95.9% (inactive)
[5]; [20]
  GFP response, % of DMSO: 90.2%
[5]; [17]
  GFP response, % of DMSO: 95.6%
